# From PubChem BioAssay (NCATS)
# Results filed as inconclusive are left out. Entries that show only a call come without a potency. The source made the active and inactive calls. Calls come from the whole dose curve; as a rule, active = well fitted curve in the direction sought with a large enough effect; inconclusive = small, poorly fitted or top-dose-only effect, or another doubt; inactive = no such curve, though single readings can be large; an effect the other way counts as inactive or inconclusive.
# Columns and labels:
# [1] = target: Glutaminase kidney isoform, mitochondrial (Homo sapiens) (UniProt O94925); assay: qHTS for Inhibitors of Glutaminase (GLS): LOPAC Validation (AID 624146); note: nearly all actives have a fitted effect of over 60% in size; note: potency is the fitted concentration of half-maximal effect
# Glutaminase kidney isoform, mitochondrial (Homo sapiens), sequence (O94925 whole entry, looked up, canonical isoform): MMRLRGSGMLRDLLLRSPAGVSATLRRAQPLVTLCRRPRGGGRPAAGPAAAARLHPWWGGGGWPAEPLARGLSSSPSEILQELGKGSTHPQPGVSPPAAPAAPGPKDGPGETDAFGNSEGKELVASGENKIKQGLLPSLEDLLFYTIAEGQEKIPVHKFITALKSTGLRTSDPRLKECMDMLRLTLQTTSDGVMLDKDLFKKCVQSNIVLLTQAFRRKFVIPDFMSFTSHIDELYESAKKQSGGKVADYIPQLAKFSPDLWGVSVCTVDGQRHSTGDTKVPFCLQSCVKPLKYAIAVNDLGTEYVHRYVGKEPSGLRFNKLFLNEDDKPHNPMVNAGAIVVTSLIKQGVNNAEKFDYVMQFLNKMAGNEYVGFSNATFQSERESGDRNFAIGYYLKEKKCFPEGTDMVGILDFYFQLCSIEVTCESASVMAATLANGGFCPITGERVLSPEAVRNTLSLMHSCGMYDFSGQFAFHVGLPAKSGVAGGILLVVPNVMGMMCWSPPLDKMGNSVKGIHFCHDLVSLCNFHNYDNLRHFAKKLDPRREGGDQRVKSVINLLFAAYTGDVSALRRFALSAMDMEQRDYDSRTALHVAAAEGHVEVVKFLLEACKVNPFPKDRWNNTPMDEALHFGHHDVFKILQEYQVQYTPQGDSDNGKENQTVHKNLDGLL
# Procedure, shortened: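 Enzyme dispensed in phosphate buffer (45 mM, pH 8.2, 0.02% Tween-20), compounds pinned in, then 1 mM L-glutamine solution and the glutamate oxidase–HRP–Amplex Red mix added; fluorescence read immediately and again after 30 min at room temperature.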
# [2] = target: Glucagon-like peptide 1 receptor (Homo sapiens) (UniProt P43220); assay: qHTS of GLP-1 Receptor Agonists: LOPAC Validation (AID 624148);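 note: luminescence from a luciferase reporter switched on by cAMP; higher luminescence signal means agonism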
# Glucagon-like peptide 1 receptor (Homo sapiens), sequence (P43220 whole entry, looked up): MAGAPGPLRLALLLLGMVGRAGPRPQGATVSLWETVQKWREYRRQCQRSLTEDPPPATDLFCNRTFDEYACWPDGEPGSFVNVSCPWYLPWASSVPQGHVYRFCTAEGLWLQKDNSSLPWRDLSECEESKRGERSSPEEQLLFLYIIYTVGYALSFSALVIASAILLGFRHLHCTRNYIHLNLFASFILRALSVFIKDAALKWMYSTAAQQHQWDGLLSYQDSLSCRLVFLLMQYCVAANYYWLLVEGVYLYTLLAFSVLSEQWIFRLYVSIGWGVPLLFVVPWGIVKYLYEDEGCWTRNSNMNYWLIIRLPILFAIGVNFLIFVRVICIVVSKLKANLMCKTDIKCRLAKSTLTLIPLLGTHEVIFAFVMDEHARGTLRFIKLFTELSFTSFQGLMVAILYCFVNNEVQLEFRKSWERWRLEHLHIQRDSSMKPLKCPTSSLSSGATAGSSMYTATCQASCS
# Procedure, shortened: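 Agonism scored as increased luciferase luminescence driven by cAMP in HEK293 clones carrying GLP-1R. Cells settled 12 hours, received compound for 4-6 hr at 37 deg C, 5% CO2, and were read after 12 min detection reagent at RT.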
# [3] = qHTS of Trypanosoma Brucei Inhibitors: LOPAC Validation (AID 624147)
# Procedure, shortened: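 In this concentration-response screen, enzyme-free wells defined baseline while DMSO plates tracked drift. Each reaction combined TbPYK, substrate, compound and 130 uM ADP for 45 min at room temperature. Kinase-Glo Plus luminescence gave the signal.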
Compound,Potency [1],outcome [2],Potency [3]
O=[N+]([O-])/C=C/c1ccc2c(c1)OCO2,12.6 µM (active),inactive,
CCCN1CCc2cccc3c2[C@H]1Cc1ccc(O)c(O)c1-3,1.41 µM (active),inactive,
C[C@H](N)Cc1cccc(C(F)(F)F)c1,inactive,inactive,
OCc1cnc[nH]1,inactive,inactive,inactive
COc1ccc2[nH]cc(CCN)c2c1,,inactive,inactive
COc1ccc2c(c1)c(CCN1CCOCC1)c(C)n2C(=O)c1cccc(Cl)c1Cl,inactive,inactive,
COc1ccc2c(c1O)-c1cccc3c1[C@@H](C2)N(C)CC3,3.55 µM (active),inactive,
CCCN(CCC)[C@@H]1CCc2cccc(O)c2C1,,inactive,inactive
NC(Cc1ccc(N(CCCl)CCCl)cc1)C(=O)O (centres undefined),,inactive,
C=CCN1CC[C@]23c4c5ccc(O)c4O[C@@H]2/C(=N/N=C2\CC[C@@]4(O)C6Cc7ccc(O)c8c7[C@@]4(CCN6CC=C)[C@@H]2O8)CC[C@@]3(O)C1C5,2 µM (active),inactive,
O=[N+]([O-])c1ccc2nc(N3CCNCC3)ccc2c1,,inactive,
C[N+]1(C)CCc2cc3c(cc2[C@H]1[C@@H]1OC(=O)c2c1ccc1c2OCO1)OCO3,inactive,inactive,inactive
CCCCCCCCCCCCCC(=O)O[C@@H]1[C@@H](C)[C@@]2(O)[C@@H](C=C(CO)C[C@@]3(O)C(=O)C(C)=C[C@@H]23)C2C(C)(C)[C@@]21OC(C)=O (some centres undefined),,inactive,inactive
Clc1ccc(N2CC3CCC(C2)N3)nn1,inactive,inactive,inactive
CCNC(=O)[C@H]1O[C@@H](n2cnc3c(N)ncnc32)[C@H](O)[C@@H]1O,inactive,inactive,inactive
c1ccc2c(N3CCNCC3)cccc2c1,,inactive,inactive
N#C/C(=C/c1ccc(O)c(O)c1)C(N)=S,,inactive,inactive
Cc1cc([C@@H]2CCCN2C)on1,inactive,inactive,
C=CCN1CCc2cccc3c2[C@H]1Cc1ccc(O)c(O)c1-3,0.891 µM (active),inactive,
c1ccc2c(c1)[I+]c1ccccc1-2,inactive,inactive,
CC(C)(C)c1cc(C=C(C#N)C#N)cc(C(C)(C)C)c1O,12.6 µM (active),inactive,
CN1CC[C@@]2(C)c3cc(O)ccc3N(C)C12 (some centres undefined),10 µM (active),inactive,inactive
N[C@@H](Cn1ccc(=O)[nH]c1=O)C(=O)O,inactive,inactive,inactive
C[C@H](N)CN1CCc2ccc(Br)cc21,,inactive,
C[C@@H]1[C@@H]2Cc3ccc(O)cc3[C@@]1(C)CCN2CC1CC1,,,inactive
Cc1c2ccncc2c(C)c2c1[nH]c1ccccc12,,inactive,inactive
CCCN(CCC)CCc1ccc(O)c(O)c1,,inactive,inactive
CCS(=O)(=O)Nc1cccc(C(=C2CCCCC2)c2cnc[nH]2)c1,inactive,inactive,inactive
